# Only a selection was taken, and hits are over-represented in it overall.
# Methyltransferases = Primary Screen for Target Class Profiling of Small Molecule Inhibitors of Methyltransferases. AID 1745853, 2022. 25,000 compounds, 3.9% hits. calls only at 40 µM. purified enzyme, MTase-Glo SAH luminescence; hits give low values; call rule not given here
#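 Each enzyme was reacted with SAM and its substrate, with compounds tested once at 40 uM; SAH formed was read by MTase-Glo luminescence.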
# * hit, by the source's call; i = inactive; + = active, no number; ! = not confirmed by another sample. On the % scale 0 is the no-effect control and ±100 the full control effect.
SMILES,Methyltransferases
CCC(C)NC(=O)c1ccc2c(=O)n(CCC(C)C)c3nn(Cc4cccc(C)c4)c(=O)n3c2c1 (stereo not given),i
CN(Cc1cccs1)c1ncnc2ccc(-c3ccc4c(c3)OCO4)cc12,+
CCn1c(=O)n(CC)c2cc(S(=O)(=O)N3CCC(Cc4ccccc4)CC3)ccc21,i
Fc1ccccc1CN1CCC[C@H]1c1nc(-c2ccnc(N3CCOCC3)c2)no1,i
CC1(C)CC[C@]2(C(=O)O)CC[C@]3(C)C(=CCC4[C@@]5(C)C[C@@H](O)[C@H](O)C(CO)(CO)C5CC[C@]43C)C2[C@@H]1O (stereo not given in full),+
CN(C)c1ccc(CNC(=O)c2cc3n(n2)CC(C)(C(=O)NCc2ccccc2)N(C)C3=O)cc1 (stereo not given),i
Nc1nc(NCc2ccc(N3CCCC3=O)cc2)cc(C2CC(O)C2)n1 (stereo not given),i
O=C(Nc1ccc(S(=O)(=O)C(F)(F)F)cc1)C1=CCN(c2ncccc2C(F)(F)F)CC1,i
O=C1CN(Cc2cccc(Cl)c2)S(=O)(=O)c2ccccc2N1Cc1ccc(Cl)cc1,i
C=CC(=O)Nc1ccc(CN2C(=O)N(c3cc(OC)cc(OC)c3)Cc3cnc(Nc4ccc(N5CCN(C)CC5)cc4)nc32)cc1,+
CC(C)CCn1c(=O)c2ccccc2n2c(SCC(=O)Nc3ccc(F)cc3)nnc12,i
COc1ccc(CNC(=O)c2ccc3c(=O)nc4c(-c5ccc(C)cc5)n[nH]n4c3c2)cc1,i
CCN(CCCNC(=O)CCc1nnc2n(Cc3ccccc3)c(=O)c3ccccc3n12)c1cccc(C)c1,i
CCCn1c(=O)c2cc(Cl)ccc2n2c(=O)n(Cc3ccc(Cl)cc3)nc12,i
Cn1c(=O)oc2cc(S(=O)(=O)NCCc3nc(-c4ccc(F)cc4)n[nH]3)ccc21,i
Cc1ccc(NC(=O)Cn2nc3n(CCc4ccccc4)c(=O)c4ccccc4n3c2=O)c(Cl)c1,i
OC[C@H]1O[C@@H](OCCc2ccccc2)[C@H](O[C@@H]2OC[C@@H](O)[C@H](O)[C@H]2O)[C@@H](O)[C@@H]1O,+
CCCn1c(=O)c2ccc(C(=O)NC(C)C)cc2n2c(=O)n(CC(=O)NCc3ccc(C)cc3)nc12,i
N#CC(C#N)=C(N)/C(C#N)=C/c1ccc(O)cc1,i
CCOc1ccccc1NC(=O)N1CCn2c(C)ccc2C1CC (stereo not given),i
COc1cc(NC(=O)c2cc3n(n2)CC(C)(C(=O)NC2CCCCCC2)N(C)C3=O)cc(OC)c1 (stereo not given),i
C=C1C(=O)OC2/C=C(\C)CC/C=C(\C=O)C(OC)C(OC(=O)C(C)CC)C12 (stereo not given),+
CC1CCCCC1NC(=O)C1(C)Cn2c(cc3sccc32)C(=O)N1Cc1ccccc1F (stereo not given),i
CCOC(=O)c1cc2n(n1)CC(C)(C(=O)NCc1ccccc1)N(CCc1ccccc1OC)C2=O (stereo not given),i
Cn1cc(C(=O)NCCc2cccs2)c(S(=O)(=O)N2CCCCC2)n1,i
SMILES,Methyltransferases
COCCC1(N(C)C)CCN(S(=O)(=O)c2cc(OC)ccc2OC)CC1,i
CCNc1ncnc2sc3c(c12)CCN(Cc1ccncc1)C3,i
COc1cc(Cl)ccc1C(=O)N1CC[C@@](C)(O)[C@@H](O)C1,i
COc1cccc(-c2[nH]cnc2-c2ccccc2)c1OCCCN(C)C,i
CC(=O)Nc1ccc(Nc2nc3c(S(=O)(=O)c4ccc(C(C)C)cc4)nnn3c3ccccc23)cc1,i
CC(C)CCNC(=O)C1(C)Cn2c(cc3ccccc32)C(=O)N1Cc1ccc2c(c1)OCO2 (stereo not given),i
CCC(C)NC(=O)c1ccc2c(=O)n(C(C)C)c3nn(Cc4cccc(C)c4)c(=O)n3c2c1 (stereo not given),i
Cc1nc2c3ccccc3n3c(CCCC(=O)NCCCOC(C)C)nnc3n2n1,i
Oc1ccc(C2CNCc3sccc32)cc1O (stereo not given),+
CCCn1c(=O)c2ccc(C(=O)NCC(C)C)cc2n2c(=O)n(CC(=O)Nc3ccc(C)cc3)nc12,i
O=[S+]1([O-])N(c2ccccc2)C[C@@H](O)[C@]12CCN(Cc1ccc(OC(F)F)cc1)C2,i
Cc1ccc(NC(=O)N2CCn3cccc3C2Cc2ccccc2)c(C)c1 (stereo not given),i
C=C1C(=O)O[C@@H]2C/C(C)=C\C(=O)/C=C(\C)[C@@H](OC(=O)/C(C)=C\C)[C@H](O)[C@@H]12,i
CC1(C(=O)NC2CCCCC2)Cn2c(ccc2-c2ccco2)C(=O)N1Cc1cccs1 (stereo not given),i
O=C(c1ccco1)N1CCCCC1c1nc(C2CC2)n[nH]1 (stereo not given),i
CCCn1c(=O)c2ccc(Cl)cc2n2c(SCc3ccccc3)nnc12,i
CCCn1c(=O)c2ccc(C(=O)NC(C)C)cc2n2c(=O)n(CC(=O)c3ccc(Cl)cc3)nc12,i
Cc1cc(Nc2nc(N[C@@H](C)c3ccc(F)cc3)c(C#N)cc2F)n[nH]1,+!
CC(C)c1ccc(NS(=O)(=O)c2ccc3c(c2)n(C)c(=O)n3C)cc1,i
CC(C)NC(=O)c1ccc2c(=O)n(Cc3ccccc3)c3n[nH]c(=O)n3c2c1,i
CC1(C)N=C(c2ccccc2)C(=O)N1CC(=O)N1CCN(c2ccccc2F)CC1,i
N#Cc1cccnc1-c1cccc(C(=O)NCCNC(=O)c2ccccc2)c1,i
COC(=O)C1=CO[C@@H](O[C@@H]2O[C@H](COC(=O)/C=C/c3cc(OC)c(O)c(OC)c3)[C@@H](O)[C@H](O)[C@H]2O)[C@@H]2C(CO)=CC[C@H]12,+
NS(=O)(=O)c1ccc(C(=O)NC(Cc2ccncc2)C2CC(O)C2)cc1 (stereo not given),i
CC(C)NC(=O)Cn1nc2n(C(C)C)c(=O)c3ccc(C(=O)NC4CCCC4)cc3n2c1=O,i
SMILES,Methyltransferases
CN(C)CCCNC(=O)c1ccc(-c2cc(O)c3ncccc3c2)cc1,+
C=C(C(=O)O)[C@@H]1CC[C@@]2(C)CC[C@H](O)[C@@]2(C(C)=O)C1,+
COc1ccc2cc3n(c2c1)CC(C)(C(=O)NC1CCCCC1)N(c1ccc(OC)c(OC)c1)C3=O (stereo not given),i
CC(C)n1cc(-c2ccc(Oc3ccccc3)cc2)c2c(N)ncnc21,+
CCOCCCNC(=O)C1(C)Cn2c(ccc2-c2ccco2)C(=O)N1c1ccc(OC)c(OC)c1 (stereo not given),i
Cc1ccc(CNC(=O)C2(C)Cn3cnc(C(=O)NCc4ccccc4F)c3C(=O)N2C2CC2)cc1 (stereo not given),i
CC1(C(=O)NC2CCCCCC2)Cn2c(cc3sccc32)C(=O)N1Cc1ccccc1Cl (stereo not given),i
